Compound activity (PubChem)
KB-V1 cytotox: kills drug-selected multidrug resistant KB-V1 cells. KB-V1 MDR cells viability, CellTiter-Glo, 72 h. Potency, µM (highest dose often 46.1 µM), hits mostly cytotoxic. 400,000 compounds, 3.4% hits; note: potency is the fitted concentration of half-maximal effect; % is set by controls: 0 for no effect and ±100 for the full control effect; nearly all actives have a fitted effect of over 60% in size
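Drug-selected KB-V1 cells, grown in DMEM lacking phenol red with 10% FBS, receive compound titrations; after three days at 37 degrees C, surviving cell ATP is quantified by CellTiter-Glo luminescence and responses normalized and curve-fitted.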
ASM inhibitor: blocks human secretory acid sphingomyelinase; P17405; placental ASM, HMU-PC fluorogenic substrate, 60 min; Potency, µM (highest dose often 57.5 µM), without a hit: at the top dose activity change, negative = inhibition, hits mostly inhibitors; 340,000 compounds, 0.006% hits; note: potency is the fitted concentration of half-maximal effect
Target sequence (P17405 47-631 limits assumed): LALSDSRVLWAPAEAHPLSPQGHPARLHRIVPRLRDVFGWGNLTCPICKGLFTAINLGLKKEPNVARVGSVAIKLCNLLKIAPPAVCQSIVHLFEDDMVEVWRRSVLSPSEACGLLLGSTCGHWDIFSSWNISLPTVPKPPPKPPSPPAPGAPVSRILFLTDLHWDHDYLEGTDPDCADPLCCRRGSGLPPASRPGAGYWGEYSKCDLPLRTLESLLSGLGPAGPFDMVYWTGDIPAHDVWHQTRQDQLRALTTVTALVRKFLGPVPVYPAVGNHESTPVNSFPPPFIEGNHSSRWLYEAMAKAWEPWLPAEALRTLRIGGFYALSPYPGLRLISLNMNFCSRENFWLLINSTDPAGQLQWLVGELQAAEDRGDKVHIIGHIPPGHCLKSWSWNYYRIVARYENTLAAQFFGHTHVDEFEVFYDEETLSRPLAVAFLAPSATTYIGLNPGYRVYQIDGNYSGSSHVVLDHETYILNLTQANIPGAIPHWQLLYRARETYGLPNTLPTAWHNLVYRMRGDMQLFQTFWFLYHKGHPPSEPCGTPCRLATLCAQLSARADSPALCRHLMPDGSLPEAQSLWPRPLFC
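Fluorogenic HMU-PC substrate (9 uM final) is turned over by placental ASM in 60 min at 37 C after a 10 min compound preincubation. Reaction ended by alkaline stop (pH 10), with fluorescence read at 386/447 nm.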
MCF10A rerep: induces DNA re-replication in MCF 10a normal breast cells | AID 624296 | Potency, µM (highest dose often 46.1 µM), for the others: top-dose activity, positive = re-replication, hits mostly activators | 350,000 compounds, 2.9% hits | MCF 10A DNA re-replication, Hoechst nuclear intensity, 48 h; note: potency is the fitted concentration of half-maximal effect; % of control where 0% means no effect; nearly all actives have a fitted effect of over 50% in size
KB-3-1 tox: kills parental KB-3-1 adenocarcinoma cells; Potency, µM (top dose mostly 46.1 µM), hits mostly cytotoxic; KB-3-1 viability, CellTiter-Glo ATP luminescence, 72 h; 400,000 compounds, 1.4% hits; AID 1347075; note: potency is the fitted concentration of half-maximal effect; % is set by controls: 0 for no effect and ±100 for the full control effect; nearly all actives have a fitted effect of over 60% in size
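Using CellTiter-Glo luminescence, growth of non-resistant KB-3-1 adenocarcinoma cells is assessed 72 h after pin-tool compound addition at 37 °C. Normalized responses across the concentration series yield fitted curves.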
Giardia kill: kills Giardia lamblia; Giardia lamblia trophozoite viability; 340,000 compounds, 0.15% hits; AID 540267; activity change, % at 7.66 µM, hits read low; in the data active = activity change below about -80%; inconclusive = between about -30% and that limit;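 note: parasites exposed to compound for two days anaerobically before the ATP read; % is set by controls: 0 for no effect and ±100 for the full control effect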
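Anaerobic 48 hrs incubation at 37 deg C of 100 trophozoites/well with test compounds; ATPLite 1-Step luminescence, 15-30 min RT, reports cellular ATP as viability.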
SW480 rerep: DNA re-replication induction in SW480 cells. SW480 DNA re-replication, Hoechst DNA content imaging, 48 h. Potency, µM (titrated, usually from 46.1 µM), inactives show at the highest dose re-replication activation, most hits filed as activators. 340,000 compounds, 1.8% hits; note: potency is the fitted concentration of half-maximal effect; % of control where 0% means no effect; nearly all actives have a fitted effect of over 55% in size
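250 cells/well; 23 nL cpd via pin tool; 48 hr, 37 C, 5% CO2; Hoechst 40 min; imager read of total nuclear intensity, ex 405/em 500-530 nm.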
Numbers without * were called inactive; i = inactive; ? = inconclusive; · = not tested or not shown; [ ] = dose if it differs, or a comment. Rows were chosen to be rich in hits. Some 6.9% of all compounds tested hit in one or more screens of this group. Unless noted, calls come from the whole dose curve; as a rule, active = well fitted curve in the direction sought with a large enough effect; inconclusive = small, poorly fitted or top-dose-only effect, or another doubt; inactive = no such curve, though single readings can be large; an effect the other way counts as inactive or inconclusive.

SMILES | KB-V1 cytotox | ASM inhibitor | MCF10A rerep | KB-3-1 tox | Giardia kill | SW480 rerep
O=C(Cn1c(COc2ccccc2)nc2ccccc21)Nc1cc(Cl)ccc1Cl | 23µM* | -2% | 0% | ? | -20 | 9%
COc1ccc(-c2cc(C(=O)NC3CCCC3)c3ccccc3n2)cc1OC | i | 122% | 17% | i | -2 | 1%
COc1cccc2[nH]c3c(=O)[nH]cnc3c12 | ? | 7% | -11% | i | -19 | -3%
COc1ccc(CN2CC[C@H]3C=CC[C@@H](C(=O)Nc4ccc(Cl)cc4Cl)[C@H]3C2=O)cc1OC | ? | · | · | i | · | ·
COC(=O)c1cc2c(ccn2-c2ccc(F)cc2)n1Cc1cccc(OC)c1 | 13µM* | -4% | ? | i | -2 | ?
Cc1[nH]c2ccccc2c1C(=O)CNc1ccc(Br)cc1 | i | · | · | i | · | ·
Cc1ccc(NC(=O)CCCn2nc(C)c3sc4ccccc4c3c2=O)c(Cl)c1 | i | · | · | i | · | ·
COc1ccc(-c2c(C#N)c(N)nc3c2CCc2ccccc2-3)cc1OC | 5.2µM* | i | 1.6µM* | 5.8µM* | -2 | ?
Cn1c(SCc2ccccc2F)nc2cccnc21 | 18µM* | 6% | -3% | i | -11 | -2%
O=C(N/N=C/c1ccc(Cl)cc1Cl)c1n[nH]c2c1CCCC2 | ? | 5% | ? | 5.2µM* | -6 | ?
CCC(=O)Nc1cc2[nH]c(=O)cc(C)c2cc1C | i | 8% | 0.65µM* | i | -2 | -22%
O=C(N/N=C/c1cccc2ccccc12)c1n[nH]c2c1CCCC2 | 2.6µM* | 25% | ? | 4.1µM* | 6 | 5.8µM*
CCOc1cc(C#N)c(NC(=O)c2cccnc2)cc1OCC | ? | 0% | 3.7µM* | 0.65µM* | 3 | 5.2µM*
O=[N+]([O-])c1ccc(/C=N/n2cnc3ccccc32)s1 | ? | ? | ? | ? | ? | 4.1µM*
C[n+]1ccccc1/C=C1\Sc2ccccc2N1CCO | i | -6% | 16% | 21µM* | -7 | -1%
CCc1ccc(NC(=S)Nc2cccc3cnccc23)cc1 | 21µM* | -4% | 2% | ? | 6 | 6%
COC(=O)CSc1cc(C(=O)c2nccn2C)c2ccccc2n1 | i | 2% | 7% | i | ? | 15%[9.22 µM]
CCn1cc(S(=O)(=O)c2ccc(Cl)cc2)c(=O)c2cc(OC)ccc21 | 15µM* | -2% | 4% | i | -9 | -7%
CCOc1ccc(NC(=O)CSC2=Nc3ccccc3C3=NC(CCC(=O)NCc4cccs4)C(=O)N23)cc1 (centres undefined) | i | · | · | i | · | ·
COCC(=O)N(CCc1ccc(OC)cc1)Cc1nc2ccccc2c(=O)[nH]1 | i | 3% | ? | i | -12 | ?
O=C(O)COc1ccc(/C=C/C(=O)c2ccc3ccccc3c2)cc1 | i | 102% | 18µM* | ? | -7 | 15%
COc1cc(-c2cnc3c(NC=O)cc(-c4ccccc4Cl)cn23)cc(OC)c1OC | 3.3µM* | · | · | 1µM* | · | ·
Cc1ccc(-c2nnc(NC(=O)c3ccc([N+](=O)[O-])o3)o2)c(C)c1 | ? | · | ? | ? | -81* | 11%
O=C(CSc1c(Cl)cccc1Cl)NC1CCCc2ccccc21 (centres undefined) | 15µM* | 5% | 16% | i | 16 | 14%
COc1ccc(C2SCCN2C(=S)Nc2cccc(Cl)c2)cc1 (centres undefined) | 7.3µM* | -9% | -50% | ? | -11 | -7%
SMILES | KB-V1 cytotox | ASM inhibitor | MCF10A rerep | KB-3-1 tox | Giardia kill | SW480 rerep
O=C(Cn1c(Cn2c(-c3cnccn3)nc3ccccc32)nc2ccccc21)c1ccc(OC(F)(F)F)cc1 | i | · | · | i | · | ·
O=[N+]([O-])c1cc(S(=O)(=O)N2CCCCCC2)ccc1F | i | 3% | 4.6µM* | ? | -11 | ·
O=C(Nc1ccc(Br)cn1)c1cccc2ccccc12 | 1µM* | -5% | 4.1µM* | i | -1 | 3.3µM*
C=CCn1c(-c2cc(OC)c(OC)c(OC)c2)n[nH]c1=S | ? | -1% | -18% | i | -18 | -4%
CN(C)c1ccc(C=NNC(=S)Nc2ccc(F)cc2)cc1 | i | i | 21µM* | i | -24 | ?
COCCCn1c(C(=O)NCCN2CCOCC2)cc2c(=O)n3ccccc3nc21 | i | i | 14% | i | 0 | -6%
CCCCc1ccc(NC(=O)Cn2cnc3c2c(=O)n(C)c(=O)n3C)cc1 | ? | · | · | i | · | ·
CC(=O)Nc1ccc(S(=O)(=O)Oc2cccc(N3C(=O)C4CC=CCC4C3=O)c2)cc1 (centres undefined) | i | 0% | 12% | i | -9 | -3%
O=C(NCCCc1ccccc1)C1CC(=O)N(c2ccc3c(c2)OCCO3)C1 (centres undefined) | 23µM* | -1% | 3% | i | 1 | 0%
COc1cccc(CN2CCNC(=O)C2CC(=O)NC2CCCC2)c1OC (centres undefined) | i | · | 2% | i | -2 | ?
Cc1cccc(-c2nnc(SCC(=O)NC3CCCCC3)o2)c1 | i | · | · | i | · | ·
CSc1ncc2c(=O)[nH]c(-c3ccccc3)nc2n1 | i | -2% | 2% | i | -30 | 23%
CC(Sc1n[nH]c(N)n1)C(=O)C12CC3CC(CC(C3)C1)C2 (centres undefined) | i | 4% | 6% | i | -15 | -18%
C=CC[n+]1c(-c2ccc(Cl)cc2Cl)csc1Nc1c(C)n(C)n(-c2ccccc2)c1=O | i | -2% | ? | ? | 7 | ?
Cc1sc2nc(-c3cccnc3)nc(Cl)c2c1-c1ccccc1 | 13µM* | 3% | 21µM* | i | -9 | 0%
COc1ccc2c(=O)c3c(=O)n(Cc4ccco4)c(-c4cc(OC)c(OC)c(OC)c4)nc3oc2c1 | i | 0% | ? | i | -10 | -10%
Cc1ccc(C)c(OCC(=O)NNC(=O)CCN2CCN(c3ccccc3)CC2)c1 | 21µM* | 6% | -2% | i | -22 | 4%
COc1ccc(CNC(=O)c2ccc3nc(CCc4ccccc4)oc3c2)c(OC)c1 | i | · | · | i | · | ·
c1ccc(-c2cn(-c3ccccc3)c3ncnc(N4CCCCC4)c23)cc1 | i | -12% | 16µM* | i | -8 | 22%
Cc1ccnc(NC(=O)c2ccc(OCC3CCCO3)cc2)c1 (centres undefined) | ? | 3% | -8% | ? | -85* | ?
